In the library only some 18% were active in any assay of this set; here they are far more common.
TDP1 cell noCPT: qHTS for Inhibitors of human tyrosyl-DNA phosphodiesterase 1 (TDP1): qHTS in cells in absence of CPT; hit rate 15% among 420,000; AID 686978, 2013; DT40 Tdp1-/- hTDP1 cells, no CPT, ATP luminescence, 48 h; Potency, µM (top dose mostly 46.2 µM), for the others: at the top dose activity change, negative = growth inhibition, usual class: inhibitors; further: potency means the concentration at half of the fitted maximal effect; on the % scale 0 is the no-effect control and ±100 the full control effect; nearly all actives have a fitted effect of over 55% in size
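Growth of hTDP1-complemented DT40 Tdp1-knockout cells is measured by ATP luminescence after at least 48 hr compound exposure at 37 °C, with DMSO substituting for the 20 nM CPT used in the parallel screen.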
HepG2 tox-1: kills HepG2 cells in TGF-b inhibitor counter-screen. Potency, µM (titrated, usually from 46.1 µM), for the others: top-dose activity change, negative = cytotoxicity, actives largely listed as cytotoxic. hit rate 0.76% among 410,000. HepG2 CAGA-GFP viability, ATP luminescence, 18 h. AID 588856; further: potency means the concentration at half of the fitted maximal effect
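CellTiter-Glo luminescence gave cytotoxicity after 18 hours at 37 degrees C. The cells were HepG2 CAGA-GFP in 1% FBS DMEM, stimulated with 500 pg/mL TGF-beta after compound addition. %Activity was normalised to no-cell wells (complete cell-killing) and DMSO (no toxicity), and curves were fitted and classified.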
TGFb inhibitor: blocks TGF-b signaling; HepG2 CAGA-GFP TGF-b/SMAD3 reporter, GFP fluorescence, 18 h; TGF-beta stimulated, 500 pg/mL final; Potency, µM (top dose mostly 46.1 µM), without a hit: at the top dose activity, negative = inhibition, actives largely listed as inhibitors; hit rate 1.2% among 410,000; AID 588855; further: potency means the concentration at half of the fitted maximal effect; on the % scale 0 is the no-effect control and ±100 the full control effect; nearly all actives have a fitted effect of over 65% in size
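Read-out: total well GFP (ex488/em500-530) summed from mean per-cell fluorescence. Cells: HEPG2 CAGA-GFP, 1% FBS DMEM, 18 h at 37 degrees C with 500 pg/mL final TGF-beta. Unstimulated wells served as the full-inhibition control; stimulated DMSO wells = 0%.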
TDP1 inh: blocks human tyrosyl-DNA phosphodiesterase 1; Q9NUW8; recombinant TDP1, AlphaScreen DNA substrate cleavage; Potency, µM (doses to about 130 µM), without a hit: top-dose activity change, negative = inhibition, hits mostly inhibitors; hit rate 0.28% among 350,000; AID 485290; further: potency means the concentration at half of the fitted maximal effect; on the % scale 0 is the no-effect control and ±100 the full control effect; nearly all actives have a fitted effect of over 40% in size
Target sequence (Q9NUW8 whole entry, looked up): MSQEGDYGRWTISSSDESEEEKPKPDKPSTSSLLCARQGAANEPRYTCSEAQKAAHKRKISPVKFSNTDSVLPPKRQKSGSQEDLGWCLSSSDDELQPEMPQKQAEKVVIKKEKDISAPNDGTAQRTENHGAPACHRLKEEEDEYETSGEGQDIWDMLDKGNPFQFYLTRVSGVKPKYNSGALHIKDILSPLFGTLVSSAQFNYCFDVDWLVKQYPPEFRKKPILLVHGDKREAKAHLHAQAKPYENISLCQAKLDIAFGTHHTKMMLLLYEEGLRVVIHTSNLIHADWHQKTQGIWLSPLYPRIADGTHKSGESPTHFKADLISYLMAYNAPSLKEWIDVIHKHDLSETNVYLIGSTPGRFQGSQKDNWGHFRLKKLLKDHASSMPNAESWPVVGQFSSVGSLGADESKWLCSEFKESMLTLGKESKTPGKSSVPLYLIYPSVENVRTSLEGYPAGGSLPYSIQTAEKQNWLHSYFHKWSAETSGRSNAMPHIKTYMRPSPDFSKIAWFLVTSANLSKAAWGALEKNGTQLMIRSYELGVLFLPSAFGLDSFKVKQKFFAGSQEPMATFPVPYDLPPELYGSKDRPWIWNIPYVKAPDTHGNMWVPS
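AlphaScreen read-out: signal falls as enzyme removes the 3' tyrosine-FITC from a 5'-biotinylated DNA oligo (15 nM, 5 min, RT). Enzyme was E. coli-made recombinant Tdp1 at 1 nM, exposed to compound for 15 min beforehand; beads 10 ug/ml, 10 min.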
TDP1 cell CPT: DT40-hTDP1 cell growth loss with CPT | AID 686979 | Potency, µM (top dose mostly 46.2 µM), without a hit: at the top dose activity change, negative = growth inhibition, usual class: inhibitors | chicken DT40 Tdp1-/-;hTDP1 cells + 20 nM CPT, ATP luminescence, 48 h | hit rate 12% among 420,000; further: potency means the concentration at half of the fitted maximal effect; on the % scale 0 is the no-effect control and ±100 the full control effect; nearly all actives have a fitted effect of over 55% in size
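Chicken DT40 Tdp1-/- cells stably complemented with human TDP1 were seeded at 400 cells/well in medium containing 20 nM camptothecin, exposed to pin-transferred compounds, and grown at 37 °C for at least 48 hr. Viability was read as ATP luminescence.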
IL1B secr inh: inflammasome signaling inhibition, IL-1 beta readout. THP-1 LPS/ATP IL-1B secretion, AlphaLISA, 16 h; hits give low values. activity change, % at 57.5 µM. hit rate 4.7% among 360,000; in the data active means activity change below about -50%; inconclusive means mostly about -30% to -49%; further: on the % scale 0 is the no-effect control and ±100 the full control effect
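THP-1 cells pretreated 1 hr with compounds (up to 57.5 uM final), then stimulated with LPS (250 ng/mL final) plus ATP (1.25 mM final); secreted IL-1B measured by AlphaLISA after 16 hr, decreased signal indicating inhibition.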
TGFb confirm: TGF-b pathway inhibition, cherry-pick retest. shares compounds with TGFb inhibitor. HepG2 CAGA-GFP TGF-b reporter, GFP fluorescence, 18 h; cells stimulated with TGF-beta, 500 pg/mL. hit rate 63% among 1,600. Potency, µM (highest dose often 46.1 µM), inactives show at the highest dose activity, negative = inhibition, usual class: inhibitors; further: potency means the concentration at half of the fitted maximal effect; on the % scale 0 is the no-effect control and ±100 the full control effect; nearly all actives have a fitted effect of over 65% in size
HepG2 tox-2: toxic to HepG2 cells in TGF-b counterscreen; shares compounds with TGFb inhibitor; HepG2 CAGA-GFP viability, ATP luminescence, 18 h; cells stimulated with TGF-beta, 500 pg/mL; Potency, µM (series often up to 46.1 µM), for inactives: top-dose activity, negative = cytotoxicity, most hits filed as inhibitors; hit rate 27% among 1,600; AID 720535; further: potency means the concentration at half of the fitted maximal effect; on the % scale 0 is the no-effect control and ±100 the full control effect; nearly all actives have a fitted effect of over 70% in size
TGFb CCL64 inh: TGF-b inhibition, CCL64 orthogonal assay; shares compounds with TGFb inhibitor; CCL64 CAGA-GFP reporter, TGF-b stimulated, GFP fluorescence, 18 h; Potency, µM (titrated, usually from 46.1 µM), inactives show at the highest dose activity, negative = inhibition, actives largely listed as inhibitors; hit rate 41% among 1,600; further: potency means the concentration at half of the fitted maximal effect; nearly all actives have a fitted effect of over 65% in size
TGFb COP inh: validation of TGF-b inhibitors in HepG2 COP promoter reporter; shares compounds with TGFb inhibitor; HepG2 COP-GFP TGF-b reporter, GFP fluorescence, 18 h; cells stimulated by added recombinant TGF-beta; Potency, µM (titrated, usually from 46.1 µM), inactives show at the highest dose activity, negative = inhibition, usual class: inhibitors; hit rate 3% among 1,600; AID 720537; further: potency means the concentration at half of the fitted maximal effect; nearly all actives have a fitted effect of over 70% in size
Active calls of the source: *; ! = not confirmed by another sample; [ ] = another dose, or the depositor's remark. Unless noted, the call rests on the fitted dose curve; in most records, active means well fitted curve in the direction sought with a large enough effect; inconclusive means small, poorly fitted or top-dose-only effect, or another doubt; inactive means no such curve, though single readings can be large; an effect the other way counts as inactive or inconclusive.

How did CN(C(=O)c1cc([N+](=O)[O-])ccc1NCc1cccnc1)c1ccccc1 do in these assays?
TDP1 cell noCPT: -27%; HepG2 tox-1: -11%; TGFb inhibitor: -4%; TDP1 cell CPT: -18%; IL1B secr inh: 2

Results for CCOC(=O)C1=C(CC)Nc2ccccc2N=C1NC(=O)c1ccc(S(=O)(=O)N2CCOCC2)cc1 ?
TDP1 cell noCPT: inconclusive; HepG2 tox-1: 23%; TGFb inhibitor: 41%; TDP1 inh: 4%; TDP1 cell CPT: inconclusive; IL1B secr inh: -17

Results for CCN(CC(=O)NC1CCS(=O)(=O)C1)C(=O)c1ccc(OC)c([N+](=O)[O-])c1 (centres undefined) ?
TDP1 cell noCPT: 16%; HepG2 tox-1: 2%; TGFb inhibitor: -16%; TDP1 inh: 1%; TDP1 cell CPT: 2%; IL1B secr inh: 8

How did Cc1ccc(/C=C2\S/C(=N/S(=O)(=O)c3cccs3)NC2=O)cc1 do in these assays?
TDP1 cell noCPT: 11%; HepG2 tox-1: 3%; TGFb inhibitor: 11%; TDP1 inh: 7%; TDP1 cell CPT: 2%; IL1B secr inh: 22

What do the screens show for `O=C(NCC(c1ccco1)N1CCCCC1)c1ccc(COc2ccc(Cl)cc2)cc1` (centres undefined)?
TDP1 cell noCPT: 13µM*; HepG2 tox-1: -25%; TGFb inhibitor: 13µM*; TDP1 cell CPT: 21µM*; IL1B secr inh: -75*; TGFb confirm: 16µM*; HepG2 tox-2: inconclusive; TGFb CCL64 inh: 16µM*; TGFb COP inh: 73%

What do the screens show for `CCOc1ccc(C2OCCC(C)O2)cc1OC` (centres undefined)?
TDP1 cell noCPT: -3%; HepG2 tox-1: -15%; TGFb inhibitor: -10%; TDP1 cell CPT: 5%; IL1B secr inh: -5

Results for CC(C)N(C(=O)[C@H]1C[C@H](CC(=O)NCC23CC4CC(CC(C4)C2)C3)C(=O)N2CCc3c([nH]c4ccc(Cl)cc34)[C@]12C)C(C)C ?
TDP1 cell noCPT: 13µM*; HepG2 tox-1: -76%; TGFb inhibitor: 8.9µM*; TDP1 inh: 1%[56.1 µM]; TDP1 cell CPT: 18µM*; IL1B secr inh: -75*; TGFb confirm: 12µM*; HepG2 tox-2: inconclusive; TGFb CCL64 inh: 13µM*; TGFb COP inh: 53%

How did CCOC(=O)c1ccc(NC(=O)Nc2nc3ccccc3s2)cc1 do in these assays?
TDP1 cell noCPT: inconclusive; HepG2 tox-1: 2%; TGFb inhibitor: 3%; TDP1 cell CPT: inconclusive; IL1B secr inh: -10

Results for CC[C@]12c3[nH]c4ccc(Cl)cc4c3CCN1C(=O)[C@@H](CC(=O)NCC13CC4CC(CC(C4)C1)C3)C[C@@H]2C(=O)N1CCN(C(=O)c2ccco2)CC1 ?
TDP1 cell noCPT: 13µM*; HepG2 tox-1: -2%; TGFb inhibitor: 13µM*; TDP1 inh: 6%[56.1 µM]; TDP1 cell CPT: inconclusive; IL1B secr inh: -26; TGFb confirm: 12µM*; HepG2 tox-2: inconclusive; TGFb CCL64 inh: inconclusive; TGFb COP inh: 67%

What do the screens show for `Cc1ccc(C(=O)NCC(=O)OCC(=O)N(CC(C)C)c2c(N)n(Cc3ccccc3)c(=O)[nH]c2=O)cc1C`?
TDP1 cell noCPT: inconclusive; HepG2 tox-1: 3%; TGFb inhibitor: 1%; TDP1 inh: -16%; TDP1 cell CPT: inconclusive; IL1B secr inh: 9

How did O=C(NCc1nnc2n1CCN(Cc1cc3c(cc1Cl)OCO3)CC2)C1CCOC1 (centres undefined) do in these assays?
TDP1 cell noCPT: -4%; TDP1 cell CPT: 7%

Results for CCOC(=O)C1=CCN(S(=O)(=O)c2ccc(C)cc2)C1c1ccc(C)cc1 (centres undefined) ?
TDP1 cell noCPT: inconclusive; HepG2 tox-1: -19%; TGFb inhibitor: -24%; TDP1 cell CPT: inconclusive; IL1B secr inh: 87

Results for CCC(=O)Nc1cccc(C(=O)/C=C/c2cc(Br)ccc2OC)c1 ?
TDP1 cell noCPT: 4.1µM*; HepG2 tox-1: 11µM*; TGFb inhibitor: 3.5µM*; TDP1 inh: 7%; TDP1 cell CPT: 2.9µM*; IL1B secr inh: -105*; TGFb confirm: 3.7µM*; HepG2 tox-2: 7.3µM*; TGFb CCL64 inh: 3.7µM*; TGFb COP inh: inconclusive

Results for Cc1ccc(NC(=O)CN2C(=O)NC(C)(C)C2=O)cc1S(=O)(=O)N1CCCCCC1 ?
TDP1 cell noCPT: -13%; HepG2 tox-1: 0%; TGFb inhibitor: -21%; TDP1 inh: -10%; TDP1 cell CPT: -9%; IL1B secr inh: 1

Results for COc1ccc(C2=NNC(=Nc3cc(S(=O)(=O)N(C)C)ccc3C)SC2)c(OC)c1 ?
TDP1 cell noCPT: 16µM*; HepG2 tox-1: -30%; TGFb inhibitor: inconclusive; TDP1 inh: 6%; TDP1 cell CPT: inconclusive; IL1B secr inh: -54*; TGFb confirm: inconclusive; HepG2 tox-2: inconclusive; TGFb CCL64 inh: inconclusive; TGFb COP inh: 28%

How did O=C(NCc1ccccc1)c1nc(S(=O)(=O)Cc2ccccc2)ncc1Cl do in these assays?
TDP1 cell noCPT: 2.3µM*; HepG2 tox-1: 8.9µM*!; TGFb inhibitor: 6.3µM*; TDP1 inh: 1%; TDP1 cell CPT: 2.9µM*; IL1B secr inh: -98*; TGFb confirm: 4.6µM*; HepG2 tox-2: 5.2µM*; TGFb CCL64 inh: 2.3µM*; TGFb COP inh: 29µM*

Results for Cc1cc(NC(=O)Cc2cc(F)cc(F)c2)no1 ?
TDP1 cell noCPT: 2%; HepG2 tox-1: 3%; TGFb inhibitor: 4%; TDP1 cell CPT: -9%; IL1B secr inh: -7

Compound activity deposited in PubChem by National Center for Advancing Translational Sciences (NCATS).
